Our source for the Inhibition values is ChEMBL document CHEMBL1157539, “Thousands of chemical starting points for antimalarial lead identification” (Nature, 2010).

Format in all cases: functional
For experiment [1], the system named is Plasmodium falciparum. Description: GSK_TCMDC: Inhibition of Plasmodium falciparum 3D7 in whole red blood cells, using parasite LDH activity as an index of growth. Test compounds present at 2uM.
The test system of experiment [2] is Plasmodium falciparum. Description: GSK_TCMDC: Inhibition of Plasmodium falciparum Dd2 in whole red blood cells, using parasite LDH activity as an index of growth. Test compounds present at 2uM.
The subject of another experiment is HepG2. Description: GSK_TCMDC: Percent inhibition of human HepG2 cell line. Test compounds present at 10uM.

For `CCN(CC)CCOc1ccc(C(O)(C#CC(O)(c2ccc(Br)cc2)c2ccc(OCCN(CC)CC)cc2)c2ccc(Br)cc2)cc1` (stereo unspecified), the Inhibition with Plasmodium falciparum [1], in the experiment with Plasmodium falciparum [2] and in the experiment with HepG2 was 99% in each case.
`COc1ccc(C2CCN(CCCCNC(=O)c3ccc(NC(=O)c4ccc(Cl)cc4)cc3)C2)c(OC)c1` (stereo unspecified): the Inhibition (as a rule, the change of the read-out against control, counted positive when it falls) came out at 84% with Plasmodium falciparum [1], 0% with Plasmodium falciparum [2] and 18% in the experiment on HepG2.
The like results for `CC1CCN(c2nc(C(=O)Nc3ccc(F)cc3C(F)(F)F)c(C(C)C)s2)CC1.O=C(O)C(F)(F)F` were, in that order, 100%, 66% and 5%.
The like results for `N=C(N)Nc1nc(-c2cccc(NC(=O)CCCCCCCON3C(N)=NC(N)=NC34CCCCC4)c2)cs1` were, in that order, 96%, 89% and 1%.
As to `CC(Sc1nc2sccc2c(=O)n1C)C(=O)Nc1ccc2c(c1)OCO2` (stereo unspecified), the results for the Inhibition in the experiment on Plasmodium falciparum [1], in the experiment on Plasmodium falciparum [2] and in the experiment with HepG2 were 100%, 100% and 5%, respectively.
Consider `O=C(NCCCCCN1CCCN(C(=O)Nc2ccc(F)c(C(F)(F)F)c2)CC1)C1CC1c1ccc(Cl)c(Cl)c1` (stereo unspecified), for which the Inhibition in the experiment with Plasmodium falciparum [1] amounted to 90%; in the experiment with Plasmodium falciparum [2] it was 1%; with HepG2, 61%.
Consider `COc1cc(C=NNc2cc(C)nc3c(OC)cccc23)cc(OC)c1OC`, for which the values for the Inhibition in the experiment with Plasmodium falciparum [1], in the experiment with Plasmodium falciparum [2] and in the experiment with HepG2 were 94%, 49% and 2%, respectively.
In the same order, the values of `CNC(=O)C1Cc2c([nH]c3ccc(Br)cc23)C2(CCN(CCc3ccccc3)CC2)N1` (stereo unspecified) are 100%, 60% and 15%.
Take `Br.Cc1ccc(OCCCON2C(=N)N=C(N)NC2(C)C)cc1C`: the Inhibition in the experiment on Plasmodium falciparum [1] turned out to be 96%; in the experiment with Plasmodium falciparum [2], 94%; with HepG2 it was 57%.
In the case of `COc1ccc(CCc2ccc(-c3c(C)[nH]c(C)c(Cl)c3=O)cc2)cc1`, the Inhibition in the experiment with Plasmodium falciparum [1] is 98%; in the experiment with Plasmodium falciparum [2], 97%; in the experiment with HepG2, 0%.
As for `Oc1cc(NCCCNC2CCc3c(Cl)cc(Cl)cc32)nc2ccccc12` (stereo unspecified), the Inhibition came out at 100% with Plasmodium falciparum [1], 29% with Plasmodium falciparum [2] and 3% with HepG2.
Turning to `O=C(N[C@@H](Cc1ccccc1)C(=O)O)c1cc(-c2ccc(F)cc2)no1.O=C(N[C@@H](Cc1ccccc1)C(=O)O)c1conc1-c1ccc(F)cc1`, the Inhibition in the experiment on Plasmodium falciparum [1] came to 96%; in the experiment with Plasmodium falciparum [2], 49%; in the experiment on HepG2, 0%.
Turning to `OCCn1c(CNCCCNc2nc3ccccc3[nH]2)cc2c(Cl)cc(Cl)cc21`, the Inhibition with Plasmodium falciparum [1] came to 95%; in the experiment on Plasmodium falciparum [2] it was 0%; in the experiment with HepG2, 29%.
Consider `CCCc1cc(C(=O)N[C@@H](Cc2ccccc2)[C@H](O)CNC(C)C)c(F)c(N2CCCC2=O)c1`, for which the Inhibition in the experiment on Plasmodium falciparum [1] came out at 90%; with Plasmodium falciparum [2] it was 22%; in the experiment with HepG2 it was 0%.
The like results for `COc1cccc(C(=O)OC2=C3CCC(=O)C3(C)CCC2=O)c1` (stereo unspecified) were, in that order, 93%, 9% and 37%.
As to `CCCC(CNCc1cccc(SC(F)(F)F)c1)CNc1cc(=O)c2ccccc2[nH]1` (stereo unspecified), the Inhibition came to 100% in the experiment on Plasmodium falciparum [1], 87% in the experiment on Plasmodium falciparum [2] and 5% in the experiment with HepG2.
In the same order, the values of `CC1(C)C(=O)Nc2ccc3c(c21)CC1SC(=O)NN=C31` (stereo unspecified) are 96%, 92% and 6%.
In the same order, the values of `O=C(Nc1ccc2c(c1)CCC2)c1ccc(N2CCN(c3ccncc3)CC2)cn1.O=C(O)C(F)(F)F` are 99%, 58% and 56%.
The like results for `Cc1cccc2nc(-c3ccc(-c4ccc(NC(=O)CN5CCN(C)CC5)cc4)cc3)[nH]c12` were, in that order, 100%, 83% and 29%.
Turning to `O=C(NC1CCN(Cc2ccccc2)CC1)c1cc(-c2ccncc2)nc2ccc(Cl)cc12`, the Inhibition in the experiment on Plasmodium falciparum [1] amounted to 97%; in the experiment on Plasmodium falciparum [2] it was 27%; in the experiment with HepG2, 17%.
The like results for `Cc1cccc(NC(=O)c2ccc(C(=O)NC3CCN(CC4CCCCC4)C3)cc2)c1.O=C(O)C(F)(F)F` (stereo unspecified) were, in that order, 88%, 3% and 17%.
The like results for `COc1ccc2nccc([C@@H](O)CN3CCC(NC(=O)C(=Cc4ccc(Cl)cc4Cl)c4ccc(-c5ccccc5)cc4)CC3)c2c1` were, in that order, 100%, 98% and 1%.
As for `COc1ccc(C2(CNCC(O)c3cccc([N+](=O)[O-])c3)CCCCC2)cc1OC.Cl` (stereo unspecified), the Inhibition stood at 95% in the experiment on Plasmodium falciparum [1], 85% in the experiment on Plasmodium falciparum [2] and 0% in the experiment on HepG2.
As for `COc1c(CN2CCOCC2)cccc1-c1cc2c(-c3ccc(C(=O)O)c(C(C)C)c3)ccnc2[nH]1.O=C(O)C(F)(F)F`, the Inhibition in the experiment with Plasmodium falciparum [1] was 98%; in the experiment on Plasmodium falciparum [2], 90%; with HepG2, 44%.
In the same order, the values of `CC(=O)c1c(CC(=O)O)c2ccccc2n1O` are 98%, 0% and 16%.
`Cc1ccc(CN2CCN(Cc3cccc(NC(=O)c4ccc5ccccc5c4)c3)CC2)cc1C.O=C(O)C(F)(F)F`: the values for the Inhibition in the experiment with Plasmodium falciparum [1], in the experiment with Plasmodium falciparum [2] and in the experiment with HepG2 were 89%, 23% and 62%, respectively.
In the same order, the values of `Cc1cccc2[nH]cc(C3CCN(CCC4CCN(C(=O)/C=C/c5ccc(Cl)c(Cl)c5)CC4)CC3)c12` are 91%, 8% and 13%.
